# In PubChem BioAssay AID1645855 (Buhrlage Lab, Dana-Farber Cancer Institute and Novartis …, 2021):
# In all, about 47,000 compounds went through this assay and about 3,100 (6.6%) were called active. This excerpt belongs to a sample that is enriched for actives. Unmarked numbers belong to inactive results. Rule as the data show it: active = inhibition above about 30%; inactive = the rest.
# Target: Ubiquitin carboxyl-terminal hydrolase 17-like protein 5 (Homo sapiens) (UniProt A8MUK1)
# Test: inhibitors of human USP17 deubiquitinase (AID 1645855)
# Conditions: purified USP17, Ub-rhodamine cleavage fluorescence, 3 h; at 50 µM; stronger effect = higher value
# Sequence of Ubiquitin carboxyl-terminal hydrolase 17-like protein 5 (Homo sapiens) (A8MUK1 whole entry, looked up): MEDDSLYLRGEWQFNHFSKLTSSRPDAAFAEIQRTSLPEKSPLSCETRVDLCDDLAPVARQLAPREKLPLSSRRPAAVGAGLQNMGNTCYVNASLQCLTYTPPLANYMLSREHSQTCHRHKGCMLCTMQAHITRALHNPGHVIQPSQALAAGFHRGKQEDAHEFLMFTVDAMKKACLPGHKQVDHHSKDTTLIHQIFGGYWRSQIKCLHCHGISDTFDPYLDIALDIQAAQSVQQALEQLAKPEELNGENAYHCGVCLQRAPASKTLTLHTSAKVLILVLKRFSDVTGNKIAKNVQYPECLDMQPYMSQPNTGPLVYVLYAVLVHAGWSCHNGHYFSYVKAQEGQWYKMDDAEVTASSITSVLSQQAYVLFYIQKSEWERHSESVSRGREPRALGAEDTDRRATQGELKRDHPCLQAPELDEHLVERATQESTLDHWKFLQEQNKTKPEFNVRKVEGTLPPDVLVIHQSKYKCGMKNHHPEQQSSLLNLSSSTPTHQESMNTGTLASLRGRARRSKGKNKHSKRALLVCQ
row,Compound,inhibition
1,Cc1nc(-c2ccc(C)c(S(=O)(=O)NCc3ccccc3Cl)c2)cs1,28%
2,COc1ccc(C2C3=C(CC(c4ccc(Cl)cc4)CC3=O)Nc3ccccc3N2C(=O)c2ccc(Cl)c(Cl)c2)cc1 (stereo not given),-7.25%
3,COc1ccc(CN2CCN(C(=O)c3ccc4c(c3)OCO4)CC2)cn1,-5.73%
4,Cn1cnnc1SCC(=O)Nc1ccc(N2CCOCC2)c(Cl)c1,-11.6%
5,Cc1ccc(CSc2nnc(/C=C/c3ccccc3)o2)cc1,39.9% (active)
6,COc1cc2c(cc1OC)CN(C(=O)c1cc(=O)c3ccccc3o1)CC2,8.62%
7,CCN1CCN(c2cc(C)c3cc(NC(=O)c4cccnc4)ccc3n2)CC1,-9.13%
8,Cc1ccccc1N1C(=O)COc2ccc3ccccc3c2C1C(=O)NC1CCCC1 (stereo not given),-5.8%
9,Cc1cc(C)c2nc3c(cc2c1)CN(Cc1ccco1)C(=O)O3,51.9% (active)
10,O=C(N[C@@H](C(=O)O)c1ccccc1)[C@@H](Cc1ccccc1)n1c(=O)[nH]c2ccccc2c1=O,9.14%
11,COc1ccccc1CN1C(=O)c2cc3occc3n2CC1(C)C(=O)NC1CCCCC1 (stereo not given),6.42%
12,C[C@@H]1O[C@@H](OC2[C@H](Oc3cc(O)c4c(c3)OC(c3ccc(O)cc3)CC4=O)O[C@H](CO)[C@@H](O)[C@@H]2O)[C@H](O)[C@H](O)[C@H]1O (stereo not given in full),0.6%
13,Cc1ccc(-c2noc(-c3cccc(OCC(=O)N(C)C)c3)n2)cc1,50.7% (active)
14,CCOC(=O)c1cnc2c(C(F)(F)F)cccc2c1Sc1ccc(C)cc1C,3.52%
15,Cc1ccccc1-c1nc(-c2cccc(OCC(=O)N3CCOCC3)c2)no1,48.9% (active)
16,O=c1c2[nH]c3ccc(Cl)cc3c2ncn1Cc1cccnc1,-5.96%
17,O=C(Cc1ccc(F)cc1)Nc1ccccc1Cc1ccccc1,27.4%
18,COc1ccc(CNC(=O)c2cccc3cccnc23)cc1,40.3% (active)
19,Cc1ccc(CN2C(=O)CS(=O)(=O)C(C)C2=O)cc1 (stereo not given),0.155%
20,Cc1nc(NCc2ccco2)nc2c1COCC21CCN(C(=O)C(C)(C)C)C1 (stereo not given),-22.1%
21,CNc1nc(C2CCCN(C)C2)nc2c1CCN(C(=O)Cc1c[nH]c3ccccc13)C2 (stereo not given),-1.33%
22,Cc1ocnc1C(=O)N[C@@H]1C[C@@H](Oc2ccccc2)[C@H](O)[C@H]1N1CCOCC1,9.29%
23,CNC(=O)c1sc2nccnc2c1C1CCN(c2ccncn2)CC1,-8.22%
24,CCCc1cc(=O)oc2cc(OCC(=O)NCc3ccc(OC)cc3)ccc12,30.6% (active)
25,O=C(Cc1ccccc1)Nc1ccc(-c2nc3cnccc3o2)c(O)c1,63.3% (active)
26,O=C(COc1ccc2ccccc2c1)NCc1nnnn1-c1ccc(Cl)cc1,49.4% (active)
27,O=C(Nc1ccc(-c2nc3cnccc3o2)c(O)c1)c1ccc(-c2ccccc2)cc1,2.32%
28,N#Cc1cccc(NC(=O)C2Cc3ccccc3CN2C(=O)c2ccccc2)c1 (stereo not given),-4.46%
29,CC(=O)N1CCCCCC1C1CCN(c2ncccc2C#N)CC1 (stereo not given),-19%
30,Cc1nnc(-c2cn(CC(=O)NC3CCCCC3)c3ccccc23)o1,6.87%
